# Laboratory results published in PubChem BioAssay (EPA / NIEHS).
# More than one record can exist for a structure, and the calls need not agree. Active and inactive are the calls of the source. The calls were made as follows: active = hit-call score of the fitted dose curve at least 0.9, where 1 is the maximum; inactive = score below 0.9.
# Read-out: Tissue plasminogen activator (tPA), PLAT (gene 5327)
# Experiment: BSK_BE3C_tPA: BioMAP Diversity Plus: BE3C Assay for Tissue plasminogen activator (tPA) Biomarker Activity (AID 2283041)
# Conditions: primary human bronchial epithelial cells; actives raise or lower the signal
# Procedure: BSK_BE3C is a cell-based, multiplexed-readout assay that uses bronchial epithelial cell, a human lung primary cell, with measurements taken at 24 hours after chemical dosing in a 96-well plate.BSK_BE3C_tPA is an assay component measured in the BSK_BE3C assay. It measures tPA antibody related to regulation of gene expression using ELISA technology.Data from the assay component BSK_BE3C_tPA was analyzed into 1 assay endpoint. This assay endpoint, BSK_BE3C_tPA, was analyzed with bidirectional fitting relative to DMSO as the negative control and baseline of activity. Using a type of binding reporter, gain or loss-of-signal activity can be used to understand changes in the signaling as they relate to the gene PLAT. Furthermore, this assay endpoint can be referred to as a primary readout, because this assay has produced multiple assay endpoints where this one serves a signaling function. To generalize the intended target to other relatable targets, this assay endpoint is annotated to the protease intended target family, where the subfamily is serine protease.
# The levels of cell surface (or secreted, indicated by the prefix "s") biomarker endpoints were measured by ELISA. Overt cytotoxicity to cells in confluent adherent cultures (all systems other than the BT system) was assessed by measuring total protein levels using sulforhodamine B (SRB) staining in parallel cultures at the time of biomarker measurements, indicated as SRB endpoints. For proliferation assays for adherent cell types, individual cell types are cultured at sub-confluence and relative cell numbers quantified by SRB staining at time points optimized for each system (48 h: 3C and CASM3C systems; 72 h: BT and HDF3CGF systems; 96 h: SAg system). SRB was performed by staining cells with 0.1% SRB after fixation with 10% TCA and reading wells at 560 nm.Viability and proliferation of PBMC (T cells) was quantified by Alamar Blue reduction for the SAg and BT systems. For PBMC viability (referred to as PBMC Cytotoxicity within the assay endpoint names), cells were plated (75,000/well in a 96-well plate) and then chemical samples added for 1 h before addition of activators, SEB and TSST-1 (20 ng/mL final concentration each). Cells were incubated for 90 h. Then, Alamar Blue (20 uL/well) (Invitrogen, Cat DAL1100) was added for 6 h, and the plates were read with a fluorescence microplate reader at 546/580 nm (excitation/emission). For PBMC proliferation, cells were plated and activated as above but incubated for only 16 h prior to addition of Alamar Blue. Plates were read after 6 h.
Structure (SMILES),outcome,AC50
Oc1cc(Cl)ccc1Cl,inactive,–
CC(C)(C)C(O)C(Oc1ccc(-c2ccccc2)cc1)n1cncn1 (stereo not given),inactive,–
O=C1C=CC(=O)C=C1,inactive,34.9 µM (active)
CC1(C)[C@H](C(=O)O[C@H](C#N)c2cccc(Oc3ccccc3)c2)[C@@H]1C=C(Br)Br,inactive,–
Cc1ccc(OP(=O)(Oc2ccc(C)cc2)Oc2ccc(C)cc2)cc1 (tested in a mixture with another compound),inactive,–
O=S(=O)(c1ccccc1)c1ccccc1,inactive,–
CCCC[N+](CCCC)(CCCC)CCCC,inactive,–
O=c1[nH]c(Cl)c(Cl)cc1Cl,inactive,–
CC(C)CCCCCCCOP(=O)(Oc1ccccc1)Oc1ccccc1,–,3.21 µM (active)
COc1ccc(CO)cc1,inactive,–
COCC(=O)N(c1c(C)cccc1C)N1CCOC1=O,inactive,–
CC(C)(c1cc(Cl)c(O)c(Cl)c1)c1cc(Cl)c(O)c(Cl)c1,inactive,–
O=[N+]([O-])O,inactive,–
Oc1ccc(C2(c3ccc(O)cc3)c3ccccc3-c3ccccc32)cc1,inactive,–
O=C(O)CCCc1ccc(N(CCCl)CCCl)cc1,inactive,10.7 µM (active)
CCCOC(=O)c1ccccc1C(=O)OCCC,inactive,–
O=[N+]([O-])c1ccc(Cl)cc1,inactive,–
C=CCN(CC=C)C(=O)C(Cl)Cl,inactive,–
CC(=O)/C=C/c1ccccc1,inactive,–

Structure (SMILES),outcome,AC50
CNC(=O)Oc1cc(C)c(SC)c(C)c1,inactive,–
CC(C)CCCCCCCOC(=O)c1ccccc1C(=O)OCCCCCCCC(C)C,inactive,–
O=c1c2ccccc2c(=O)c2c1cc(Cl)c1[nH]c3c([nH]c12)c(Cl)cc1c(=O)c2ccccc2c(=O)c13,inactive,–
O=C(CCl)c1ccccc1,inactive,–
COC(C)(C)CCC[C@H](C)C/C=C/C(C)=C/C(=O)OC(C)C,–,9.71 µM (active)
CCC(C)c1cc([N+](=O)[O-])cc([N+](=O)[O-])c1OC(=O)C=C(C)C (stereo not given),–,6.13 µM (active)
CCCCCCCCCCCC#N,inactive,–
[Cd+2].[Cl-].[Cl-],inactive,26 µM (active)
c1ccc(Nc2ccc3ccccc3c2)cc1,inactive,–
C=CC(=O)OCC(CC)CCCC (stereo not given),inactive,–
Clc1ccc(-c2ccccc2)cc1,inactive,–
O=[N+]([O-])C=Cc1ccccc1,inactive,–
CC(C)COP(=O)(OCC(C)C)OCC(C)C,inactive,–
CCc1cc(C)cc(CC)c1-c1c(OC(=O)C(C)(C)C)n2n(c1=O)CCOCC2,–,5.24 µM (active)
Nc1ccc(-c2ccc(N)c(N)c2)cc1N,inactive,–
O=C1C(Cl)=C(Cl)C(=O)C(Cl)=C1Cl,inactive,–
O=P1(NCCCl)OCCCN1CCCl (stereo not given),inactive,–
N#CCCCCC#N,inactive,–
